Compound activity from PubChem BioAssay.
A selection: hits, their analogues and other compounds. The true share with any hit is near 19%.
TDP1 cell CPT: growth inhibition of DT40 Tdp1-/-;hTDP1 cells with camptothecin (screen for TDP1 inhibitors) | chicken DT40 Tdp1-/-;hTDP1 cells + 20 nM CPT, ATP luminescence, 48 h | Potency, µM (top dose mostly 46.2 µM), hits mostly inhibitors | 420,000 compounds, 12% hits | AID 686979; note: nearly all actives have a fitted effect of over 55% in size
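Chicken DT40 Tdp1-/- cells complemented with human TDP1, 400 cells/well, exposed to compounds plus 20 nM camptothecin for at least 48 h at 37 C; viability read as ATP content by CellTiter-Glo luminescence.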
HepG2 viability: HepG2 cytotoxicity, counter-screen for TGF-b inhibitors. HepG2 CAGA-GFP viability, ATP luminescence, 18 h. Potency, µM (doses to about 46.1 µM), hits mostly cytotoxic. 410,000 compounds, 0.76% hits
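HepG2 CAGA-GFP cells (1000/well, DMEM with 1% FBS) received compound, then TGF-beta at 500 pg/mL final, and were incubated 18 hours at 37 degrees C. Viability was read by CellTiter-Glo luminescence. Media-only wells were set as complete cell-killing and DMSO as no toxicity.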
IL1B secr inh: inflammasome signaling inhibition, IL-1 beta readout. 360,000 compounds, 4.7% hits. THP-1 LPS/ATP IL-1B secretion, AlphaLISA, 16 h; stronger effect = lower value. activity change, % at 57.5 µM; in the data active = activity change below about -50%; inconclusive = mostly about -30% to -49%
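THP-1 cells pretreated 1 hr with compounds (up to 57.5 uM final), then stimulated with LPS (250 ng/mL final) plus ATP (1.25 mM final); secreted IL-1B measured by AlphaLISA after 16 hr, decreased signal indicating inhibition.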
ASM inhibitor: human S-ASM enzyme inhibition | Potency, µM (highest dose often 57.5 µM), usual class: inhibitors | placental ASM, HMU-PC fluorogenic substrate, 60 min | AID 504937 | 340,000 compounds, 0.006% hits
Target sequence (P17405 47-631 limits assumed): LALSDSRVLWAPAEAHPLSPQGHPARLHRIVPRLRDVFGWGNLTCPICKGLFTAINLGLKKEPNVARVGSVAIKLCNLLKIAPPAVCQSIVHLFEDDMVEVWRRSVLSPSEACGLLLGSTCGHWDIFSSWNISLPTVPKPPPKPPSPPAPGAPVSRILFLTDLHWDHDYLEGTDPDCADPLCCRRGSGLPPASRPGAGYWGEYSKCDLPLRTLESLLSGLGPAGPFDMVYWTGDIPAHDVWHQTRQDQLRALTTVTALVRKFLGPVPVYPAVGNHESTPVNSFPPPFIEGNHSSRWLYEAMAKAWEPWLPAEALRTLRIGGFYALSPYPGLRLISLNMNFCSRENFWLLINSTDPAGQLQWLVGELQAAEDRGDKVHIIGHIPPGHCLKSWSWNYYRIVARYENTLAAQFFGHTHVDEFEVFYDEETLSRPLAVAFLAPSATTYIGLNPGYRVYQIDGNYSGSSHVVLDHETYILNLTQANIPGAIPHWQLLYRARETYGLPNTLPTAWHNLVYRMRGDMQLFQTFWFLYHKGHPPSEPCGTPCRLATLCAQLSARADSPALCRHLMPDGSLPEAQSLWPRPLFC
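Fluorogenic HMU-PC substrate (9 uM final) is turned over by placental ASM in 60 min at 37 C after a 10 min compound preincubation. Reaction ended by alkaline stop (pH 10), with fluorescence read at 386/447 nm.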
TGFb SMAD3 inh: TGF-b pathway inhibition. HepG2 CAGA-GFP TGF-b/SMAD3 reporter, GFP fluorescence, 18 h; TGF-beta stimulated, 500 pg/mL final. Potency, µM (titrated, usually from 46.1 µM), hits mostly inhibitors. 410,000 compounds, 1.2% hits. AID 588855; note: nearly all actives have a fitted effect of over 65% in size
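Per well, imaged GFP fluorescence of HEPG2 CAGA-GFP cells gives the signal; cells get compound, then TGF-beta (500 pg/mL final), 18 h at 37 degrees C; %Activity versus -TGF-beta and +DMSO controls.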
DT40 TDP1 no CPT: qHTS for Inhibitors of human tyrosyl-DNA phosphodiesterase 1 (TDP1): qHTS in cells in absence of CPT; AID 686978, 2013; Potency, µM (highest dose often 46.2 µM), most hits filed as inhibitors; 420,000 compounds, 15% hits; DT40 Tdp1-/- hTDP1 cells, no CPT, ATP luminescence, 48 h; note: nearly all actives have a fitted effect of over 55% in size
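Seeded 400 DT40-hTDP1 cells/well (vehicle DMSO, no 20 nM CPT); pinned compounds; ≥48 hr at 37 °C; CellTiter-Glo luminescence as viability measure.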
Hits are given with their value; n = inactive; u = inconclusive; x = no result shown. Unless noted, calls come from the whole dose curve; as a rule, active = well fitted curve in the direction sought with a large enough effect; inconclusive = small, poorly fitted or top-dose-only effect, or another doubt; inactive = no such curve, though single readings can be large; an effect the other way counts as inactive or inconclusive.

SMILES	TDP1 cell CPT	HepG2 viability	IL1B secr inh	ASM inhibitor	TGFb SMAD3 inh	DT40 TDP1 no CPT
CCCCn1c(=O)c2oc3ccccc3c2n(Cc2ccc(OC)cc2)c1=O	u	n	x	x	n	u
CC12CCC=CC1C(c1cccc(Br)c1)N(Cc1ccccc1)C2=O (stereo not given)	x	n	x	x	13µM	x
Cc1cc(N2CCC(C)CC2)c(F)cc1[N+](=O)[O-]	n	n	n	n	n	n
O=c1[nH]c(C2CCCN(S(=O)(=O)c3ccccc3F)C2)nc2c1nnn2Cc1ccccc1Cl (stereo not given)	u	n	n	u	u	u
Cc1ccc(-c2nc(C#N)c(NCc3ccco3)o2)cc1	n	n	n	n	u	u
CCN(C(=O)CSc1nc2ccccc2n1CC(=O)Nc1ccc(F)cc1F)c1ccccc1	23.1µM	n	x	x	n	14.6µM
CCOC(=O)c1c(C)[nH]c(C)c1S(=O)(=O)N1CCN(c2ccc([N+](=O)[O-])cc2)CC1	u	n	n	n	n	13µM
Cc1nc(-c2noc(-c3ccc(Cl)cc3)n2)c(C(F)(F)F)o1	n	n	n	n	n	n
CC(C)(C)OC(=O)N1CCC(CC2CC(c3ccc(Cl)cc3)=NO2)(C(=O)NCC2CCCCC2)CC1 (stereo not given)	23µM	n	n	n	u	16µM
CN(C1CCCCC1)S(=O)(=O)c1ccc(NC(=O)Cn2nc(-c3ccc(F)cc3)ccc2=O)cc1	u	n	n	n	u	21µM
CN(C)N=Nc1nc2c(c(=O)n(C)c(=O)n2C)n1CC1CO1 (stereo not given)	3.66µM	n	n	n	u	14.6µM
Clc1cccc(Cc2c(-c3cccc(Br)c3)nc3ccc(Cl)cn23)c1	u	n	n	x	u	u
Cc1ncc(CN2CCCC(C(=O)Nc3ccc(-c4cccc(F)c4)cc3)C2)cn1 (stereo not given)	15µM	n	-87	n	n	u
COc1ccccc1/C=C/c1nc(C#N)c(NCCc2ccccc2)o1	u	n	x	x	x	16µM
Cc1ccc(-c2nnc(N3CCOCC3)c3ccccc23)cc1S(=O)(=O)NCC1CCCO1 (stereo not given)	u	n	u	n	n	26µM
CCOc1ccc(NC(=O)[C@@H](c2ccccc2)N2Cc3ccccc3C2=O)cc1	n	n	x	x	u	u
CCN1CCc2c(sc(-n3cccc3)c2C(C)NC(=O)Nc2ccc(Br)cc2)C1 (stereo not given)	16µM	14µM	x	x	10µM	13µM
Cc1cccc(NC(=O)CN2CCN(C(=O)C3CCC3)CC2)c1C	n	n	n	n	n	n
CCc1ccc(S(=O)(=O)Nc2ccc3oc(C)c(C(=O)OCCOC)c3c2)cc1	u	n	x	x	u	u
O=C1NC(Cc2ccc(O)cc2)c2nc3cc(Cl)ccc3c(=O)n2-c2cc3ccccc3cc21 (stereo not given)	n	n	n	x	u	n
COc1cccc(-n2nnnc2SCC(=O)Nc2ccccc2OC)c1	n	n	n	n	n	n
c1ccc(CN2CCC(CNc3ncnc4ccccc34)C2)cc1 (stereo not given)	20.6µM	n	n	n	n	10.3µM
C=CCN(c1ccc(F)cc1)S(=O)(=O)c1cc(C(=O)NC2CC2)ccc1Cl	20.6µM	n	n	x	n	20.6µM
CSc1ccccc1NC(=O)CN(C)C(=O)COc1ncnc2ccccc12	n	n	n	n	n	n
CCOc1ccccc1C(=O)NCC(=O)N(C)Cc1cccnc1	n	n	n	n	n	u
SMILES	TDP1 cell CPT	HepG2 viability	IL1B secr inh	ASM inhibitor	TGFb SMAD3 inh	DT40 TDP1 no CPT
CC1=CC(C)(C)N(C(=O)CN2C(=O)CCC2=O)c2ccccc21	n	n	n	n	n	n
CCOC(=O)c1ccc(NCc2nc3ccccc3[nH]2)cc1	16.4µM	n	n	n	n	16.4µM
CC(N)c1csc(Nc2cc(Oc3ccccc3)ncn2)n1 (stereo not given)	u	n	-65	x	n	0.041µM
CCCCNC(=O)C1(C)CCN1C(=O)CSc1ccccc1 (stereo not given)	n	n	n	x	n	n
Cc1cccc(Nc2ncnc3nc[nH]c23)c1C	n	n	n	n	n	n
O=S(=O)(c1ccc(Cl)cc1)c1nnn2c1nc(NC1CCCCC1)c1sccc12	u	n	x	x	n	u
O=C1OCC(c2ccc(Cl)s2)=C1c1ccccc1[N+](=O)[O-]	n	n	-65.3	n	n	u
Cc1cc(C)nc(N2CCC(C(=O)NC3CCCc4ccccc43)CC2)n1 (stereo not given)	n	n	n	n	n	n
COc1cc(Nc2ccc(C)cc2)c([N+](=O)[O-])nc1[N+](=O)[O-]	2.1µM	n	n	n	n	2.6µM
COc1cccc(N2CCN(CC(=O)Nc3nnc(-c4ccccc4)s3)CC2)c1	23µM	n	n	n	n	21µM
CCn1c2ccccc2c2cc(N=C3SC(CC(=O)Nc4ccccc4OC)C(=O)N3C)ccc21 (stereo not given)	u	n	n	n	n	25.9µM
O=C1CCCC/C1=C/Nc1ccc(C(=O)O)cc1	n	n	n	n	n	n
O=C(CCc1ccc(S(=O)(=O)N2CCOCC2)cc1)N/N=C/c1ccc(O)c(O)c1O	u	n	n	n	n	u
Cn1cccc1/C=C1\Cc2ccccc2C1=O	n	n	n	n	n	n
CCN(C(=O)C1CCCN(c2ncnc3c2nc2n3CCCCC2)C1)c1cccc(C)c1 (stereo not given)	12µM	n	x	x	u	5.8µM
COC(=O)c1cn(CC(C)n2c(=O)c3ccccc3n2Cc2cc(C(C)C)no2)nn1 (stereo not given)	n	x	n	x	x	n
Cc1c(C(=O)NCc2cccs2)oc2ccccc12	n	n	n	n	n	n
CCn1cc2nc(SCc3cccc(Cl)c3)n(Cc3ccc(C)cc3)c(=O)c2n1	21µM	n	x	x	n	23µM
Clc1ccc(NCc2cccnc2)cc1	n	n	n	n	n	n
COc1ccc(C(=O)CCc2ccccc2)cc1	n	n	-52.4	n	n	n
